In PubChem BioAssay AID1159580 (chemical genetic matrix, 2015):
Hit rate of the full screen: of about 5,500 compounds, about 2,000 (36%) were called active. Inconclusive results (about 18%) are left out. Cut-off read from the data, not from the text of the source: active = normalized growth mostly below about 0.91 (no sharp cut-off); inconclusive = no clear call, values can overlap the other calls; inactive = mostly above about 0.92. The list shows a part of the results.

Assay: chemical genetic growth profiling, strain panel (AID 1159580);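 note: tested at 20 µM; growth read once vehicle control cultures reached saturation at 30 °C; 1 = growth at the plate median or of vehicle wells; lower values mean less growth of the strain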
Conditions: S. cerevisiae deletion strains, growth OD

Measured: normalized growth

CNC(=O)Oc1cccc2c1OC(C)(C)O2
inactive: locus YAL013W, strain DEP1, stronger effect = lower value 1.01 | locus YAL021C, strain ccr4, stronger effect = lower value 0.991 | locus YAL026C, strain drs2, stronger effect = lower value 1 | locus YAL030W, strain snc1, stronger effect = lower value 1.01 | locus YBL061C, strain skt5, stronger effect = lower value 1 | locus YBR009C, strain hhf1, stronger effect = lower value 1 | locus YBR021W, strain FUR4, stronger effect = lower value 1.03 | locus YBR023C, strain chs3, stronger effect = lower value 1 | locus YBR171W, strain sec66, stronger effect = lower value 1.01 | locus YBR229C, strain ROT2, stronger effect = lower value 1.02 | locus YBR231C, strain swc5, stronger effect = lower value 1 | locus YBR279W, strain paf1, stronger effect = lower value 0.994 | locus YCL011C, strain gbp2, stronger effect = lower value 1 | locus YCL016C, strain dcc1, stronger effect = lower value 1 | locus YCL029C, strain bik1, stronger effect = lower value 0.999 | locus YCL061C, strain MRC1, stronger effect = lower value 0.998 | locus YCL069W, strain vba3, stronger effect = lower value 0.998 | locus YCR088W, strain abp1, stronger effect = lower value 1 | locus YDL005C, strain med2, stronger effect = lower value 0.996 | locus YDL035C, strain GPR1, stronger effect = lower value 1.02 | locus YDL040C, strain nat1, stronger effect = lower value 1 | locus YDL074C, strain BRE1, stronger effect = lower value 1.07 | locus YDL101C, strain DUN1, stronger effect = lower value 1.03 | locus YDL134C, strain PPH21, stronger effect = lower value 1.02 | locus YDL185W, strain tfp1, stronger effect = lower value 0.995 | locus YDL192W, strain arf1, stronger effect = lower value 0.993 | locus YDR001C, strain nth1, stronger effect = lower value 1 | locus YDR069C, strain doa4, stronger effect = lower value 1 | locus YDR101C, strain arx1, stronger effect = lower value 0.989 | locus YDR137W, strain rgp1, stronger effect = lower value 1.05 | locus YDR150W, strain NUM1, stronger effect = lower value 1.02 | locus YDR159W, strain sac3, stronger effect = lower value 0.988 | locus YDR162C, strain NBP2, stronger effect = lower value 1.02 | locus YDR195W, strain ref2 0.967 | locus YDR297W, strain sur2, stronger effect = lower value 0.997 | locus YDR318W, strain mcm21, stronger effect = lower value 0.996 | locus YDR334W, strain swr1, stronger effect = lower value 1.01 | locus YDR335W, strain msn5, stronger effect = lower value 0.995 | locus YDR388W, stronger effect = lower value 0.996 | locus YDR392W, strain spt3, stronger effect = lower value 0.814 | locus YDR502C, strain sam2, stronger effect = lower value 0.997 | locus YEL003W, strain gim4, stronger effect = lower value 0.999 | locus YEL037C, strain rad23, stronger effect = lower value 0.998 | locus YEL061C, strain CIN8 (second series), stronger effect = lower value 1.01 | locus YEL061C, strain CIN8, stronger effect = lower value 1.01 | locus YER015W, strain faa2, stronger effect = lower value 1 | locus YER016W, strain bim1, stronger effect = lower value 0.998 | locus YER110C, stronger effect = lower value 1 | locus YER111C, strain swi4, stronger effect = lower value 0.992 | locus YER155C, strain BEM2 (second series), stronger effect = lower value 0.998 | locus YER155C, strain BEM2, stronger effect = lower value 1.02 | locus YER167W, strain BCK2, stronger effect = lower value 1.01 | locus YFR010W, strain ubp6, stronger effect = lower value 0.987 | locus YGL078C, strain dbp3, stronger effect = lower value 0.99 | locus YGL086W, strain mad1, stronger effect = lower value 0.996 | locus YGL167C, strain pmr1, stronger effect = lower value 1 | locus YGL173C, strain kem1, stronger effect = lower value 1 | locus YGL227W, strain vid30, stronger effect = lower value 0.999 | locus YGL240W, strain doc1, stronger effect = lower value 0.986 | locus YGL248W, strain PDE1, stronger effect = lower value 1.01 | locus YGL253W, strain hxk2, stronger effect = lower value 1 | locus YGR078C, strain PAC10, stronger effect = lower value 1.02 | locus YGR135W, strain pre9, stronger effect = lower value 0.999 | locus YGR229C, strain SMI1, stronger effect = lower value 1.03 | locus YGR252W, strain gcn5, stronger effect = lower value 0.941 | locus YHR013C, strain ard1, stronger effect = lower value 0.946 | locus YHR027C, strain rpn1, stronger effect = lower value 1.01 | locus YHR030C, strain SLT2, stronger effect = lower value 1.02 | locus YHR079C, strain IRE1 (second series), stronger effect = lower value 0.99 | locus YHR094C, strain hxt1, stronger effect = lower value 0.995 | locus YHR129C, strain ARP1, stronger effect = lower value 1.02 | locus YHR142W, strain chs7, stronger effect = lower value 1 | locus YHR200W, strain rpn10, stronger effect = lower value 0.995 | locus YIL066C, strain RNR3, stronger effect = lower value 1.02 | locus YIL073C, strain SPO22, stronger effect = lower value 0.954 | locus YIL125W, strain kgd1, stronger effect = lower value 1 | locus YIR030C, strain dcg1, stronger effect = lower value 0.995 | locus YJL092W, strain hpr5, stronger effect = lower value 1 | locus YJL095W, strain BCK1 (second series), stronger effect = lower value 0.997 | locus YJL095W, strain BCK1, stronger effect = lower value 1.04 | locus YJL115W, strain asf1, stronger effect = lower value 0.997 | locus YJL129C, strain trk1, stronger effect = lower value 1.02 | locus YJL134W, strain LCB3, stronger effect = lower value 1.02 | locus YJL154C, strain vps35, stronger effect = lower value 1 | locus YJL164C, strain tpk1, stronger effect = lower value 0.991 | locus YJL166W, strain qcr8, stronger effect = lower value 0.992 | locus YJL168C, strain set2, stronger effect = lower value 0.991 | locus YJL187C, strain SWE1 (second series), stronger effect = lower value 1.01 | locus YJL187C, strain SWE1, stronger effect = lower value 1.01
